ERp5 inh = inhibitors of human ERp5. inhibition, % at 9.99 µM. AID 651711. Q15084. ERp5 insulin aggregation, absorbance 650 nm, 90 min. 350,000 tested, 0.05% active;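 active = mean replicate inhibition above about 25%, with every replicate also reaching it, limit read from the data, passing the limit was not always enough; inconclusive = only one of those two criteria met; inactive = neither criterion met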
Target sequence (Q15084 whole entry, looked up): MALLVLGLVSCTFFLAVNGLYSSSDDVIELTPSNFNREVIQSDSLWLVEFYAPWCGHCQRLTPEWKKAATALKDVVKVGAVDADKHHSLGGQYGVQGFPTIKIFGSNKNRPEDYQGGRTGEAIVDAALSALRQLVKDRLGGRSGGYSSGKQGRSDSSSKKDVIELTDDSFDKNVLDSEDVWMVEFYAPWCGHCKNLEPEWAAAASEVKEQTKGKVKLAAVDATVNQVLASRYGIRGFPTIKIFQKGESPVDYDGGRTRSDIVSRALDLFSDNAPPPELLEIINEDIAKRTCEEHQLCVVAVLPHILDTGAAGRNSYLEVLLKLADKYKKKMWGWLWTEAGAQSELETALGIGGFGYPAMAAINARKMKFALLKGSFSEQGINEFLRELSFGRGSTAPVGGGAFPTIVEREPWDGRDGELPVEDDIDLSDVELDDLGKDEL
DENV2 CPE rescue = DENV2-induced cell death inhibition; DENV2-infected cells, cytopathic effect rescue, plate reader; CPE inhibition, % at 9.99 µM; 350,000 tested, 1.7% active; in the data active = CPE inhibition above about 20%, passing the limit was not always enough; inconclusive = no clear call, values can overlap the other calls; tested in BHK-21 cells
PDI inh = PDI (human) enzyme inhibition | 350,000 tested, 0.052% active | P07237 | AID 588391 | inhibition, % at 10 µM | PDI insulin aggregation turbidity, A650, 90 min;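 active = mean inhibition across replicates of 30% or more, whatever share of single replicates reach that level; inconclusive = mean inhibition below 30% while every single replicate reaches 30%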
SIRT5 block = sirtuin-5 (human) deacylase inhibition; Purified SirT5, succinyl-peptide AMC, trypsin-coupled fluorescence; 330,000 tested, 1.1% active; inhibition, % at 15 µM; AID 652115; Q9NXA8; in the data active = inhibition above about 15%; inconclusive = no clear call, values can overlap the other calls
Rtt109 Vps75 = C. albicans Rtt109 histone acetyltransferase inhibition; Q5AAJ8; purified Rtt109/Vps75, ThioGlo CoA-SH fluorescence, 4 h; inhibition, % at 34.9 µM; 330,000 tested, 0.16% active; AID 540336;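 active = inhibition of at least 50% in every replicate; inconclusive = best replicate reaches 50% inhibition but some replicates fall short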
Each line names hits and unclear results; the compound was inactive in the other large screens; ! = not active in a repeat. This is a sample that favours compounds with a hit; in the whole collection about 2.3% have one here.

CN(C)c1ccc(/C=C/c2cc[n+](C)c3ccccc23)cc1	Rtt109 Vps75 181!
NS(=O)(=O)c1nc[nH]c1[N+](=O)[O-]	DENV2 CPE rescue 29
CC(C)NS(=O)(=O)c1ccc(OCC(=O)N2CCN(Cc3ccccc3)CC2)cc1	none (no result: ERp5 inh, DENV2 CPE rescue, SIRT5 block)
COC(=O)C1=C(c2ccc(OC(F)(F)F)cc2)C[C@@H]2CC[C@H]1N2C(=O)NC1Cc2ccccc2C1	none (no result: SIRT5 block)
CCN1[C@@H]2Cn3c(ccc(-c4cccc(OC)c4)c3=O)[C@H]1[C@@H](C(=O)OC)[C@@H]2CO	none (no result: PDI inh, Rtt109 Vps75)
C/C=C/c1ccc(C2[C@@H]3CN(C(=O)C4CCC4)C[C@H]2N3)cc1 (stereo partly specified)	none (no result: ERp5 inh, PDI inh, SIRT5 block, Rtt109 Vps75)
COc1cc(CN2CCN(C(=O)Cc3ccccc3)CC2)cc(OC)c1OC	SIRT5 block 15
c1ccc(CN2Cc3ccccc3-n3nncc3C2)nc1	none (no result: Rtt109 Vps75)
NCCc1c[nH]c2ccccc12	DENV2 CPE rescue 63 (no result: PDI inh, SIRT5 block)
CCn1nc(/C=C/c2ccccc2)nc2c(=O)n(C)c(=O)nc1-2	ERp5 inh 38
C[C@@H]1C(=O)O[C@H]2[C@H](O)[C@]34[C@@H]5OC(=O)[C@]3(OC3OC(=O)[C@H](O)C34[C@H](C(C)(C)C)[C@@H]5O)[C@@]12O (stereo partly specified)	DENV2 CPE rescue 42
COC(=O)C1=C(c2ccc(OC(F)(F)F)cc2)C[C@@H]2CC[C@H]1N2C(=O)NC1CCCCC1	DENV2 CPE rescue 37
COC(=O)[C@H]1[C@H](CO)[C@H]2Cn3c(ccc(-c4ccncc4)c3=O)[C@@H]1N2S(=O)(=O)c1ccccc1F	none (no result: PDI inh, Rtt109 Vps75)
Cc1cccc(S(=O)(=O)N2[C@@H]3c4ccc(-c5ccncc5)c(=O)n4C[C@H]2[C@H](CO)[C@H]3C(=O)O)c1	none (no result: PDI inh, Rtt109 Vps75)
CCOC(=O)C1=C(NC(=S)NC(=O)c2ccccc2)c2ccccc2CC12CCCC2	SIRT5 block 35
C[C@]12C[C@H](O)[C@@H](O)C[C@@H]1CC[C@@H]1[C@@H]2CC[C@]2(C)C(=O)CC[C@@H]12	DENV2 CPE rescue 33 (no result: PDI inh, Rtt109 Vps75)
COc1ccc(CN2CCN(C(=O)Cc3ccccc3)CC2)c(OC)c1	none (no result: ERp5 inh, DENV2 CPE rescue, SIRT5 block)
N#Cc1ccc(CN2Cc3ccccc3-n3nncc3C2)cc1	DENV2 CPE rescue 109 (no result: Rtt109 Vps75)
O=c1c2ccccc2nc(/C=C/c2ccc3c(c2)OCO3)n1-c1cccc(O)c1	none (no result: ERp5 inh, DENV2 CPE rescue, SIRT5 block)
CCn1nc(-c2cccs2)nc2c(=O)n(C)c(=O)nc1-2	PDI inh inconclusive (no result: ERp5 inh, DENV2 CPE rescue, SIRT5 block)
O=C1NC(=S)NC(=O)C1=Cc1cccn1-c1ccc(O)cc1	SIRT5 block 53
O[C@H]1[C@H](O)[C@@H](O)CN2CC[C@H](O)[C@H]12	none
COc1ccc(-n2c(/C=C/c3ccc4c(c3)OCO4)nc3ccccc3c2=O)cc1	SIRT5 block 32
Fc1ccc(CNCCc2c[nH]c3ccccc23)cc1	none
COC(=O)[C@H]1[C@H](CO)[C@H]2Cn3c(ccc(C4=CCCCC4)c3=O)[C@@H]1N2C(=O)Cc1ccccn1	none (no result: PDI inh, Rtt109 Vps75)
COc1ccc(/C=C2/C(=O)N(Cc3ccco3)C(=O)N(C(C)C)C2=O)cc1	SIRT5 block 25
CCOC(=O)c1cccc(C2=C(CNC(C)=O)[C@H]3CC[C@@H](C2)N3Cc2ccccc2)c1	DENV2 CPE rescue 32 (no result: Rtt109 Vps75)
CN(C)c1ccc(/C=C2/C(=O)NC(=O)N(Cc3ccco3)C2=O)cc1	SIRT5 block 31
CCOP(=O)(OCC)C(NC(=O)c1ccccc1)=C(Cl)Cl	none
COC(=O)C[C@@H]1CC[C@H]2NC[C@H](O)COC[C@@H]2O1	none (no result: PDI inh, Rtt109 Vps75)
COC(=O)[C@H]1[C@H](CO)[C@H]2Cn3c(cccc3=O)[C@@H]1N2C(=O)C1CC1	none (no result: PDI inh, Rtt109 Vps75)
COC(=O)C1=C(c2ccc(OC(F)(F)F)cc2)C[C@@H]2CC[C@H]1N2C(=O)NCCOc1ccc(OC)cc1	DENV2 CPE rescue 26 (no result: SIRT5 block)
COc1ccc(C#Cc2ccc([C@H]3[C@H](CO)N4CCCCN(C(=O)Cc5cccnc5)C[C@@H]34)cc2)cc1	ERp5 inh 27 (no result: PDI inh, Rtt109 Vps75)
CCN1[C@@H]2Cn3c(ccc(-c4ccc(OC)cc4)c3=O)[C@H]1[C@@H](C(=O)OC)[C@@H]2CO	none (no result: PDI inh, Rtt109 Vps75)
CC(C)(C)[C@]1(O)C[C@@H]2OC(=O)C[C@@]23C(=O)O[C@@H]2OC(=O)[C@@H](O)C213 (stereo partly specified)	DENV2 CPE rescue inconclusive
OC1CN2CCCC(O)C2C1O (stereo unspecified)	DENV2 CPE rescue 55 (no result: PDI inh, Rtt109 Vps75)
O=C(COc1ccc(Cl)cc1)N1CCN(Cc2ccccc2)CC1	SIRT5 block 16 (no result: DENV2 CPE rescue, Rtt109 Vps75)
CC(C)N1C(=O)/C(=C/C=C/c2ccco2)C(=O)N(Cc2ccco2)C1=O	none (no result: ERp5 inh, DENV2 CPE rescue, SIRT5 block)
COc1ccc(-n2nnnc2C(CCc2ccccc2)N2CCC(n3c(=O)[nH]c4ccccc43)CC2)cc1 (stereo unspecified)	DENV2 CPE rescue 56 (no result: PDI inh, Rtt109 Vps75)
Fc1ccccc1CNCCc1c[nH]c2ccccc12	DENV2 CPE rescue 32
COc1ccc(C#Cc2ccc([C@@H]3[C@@H](CO)N4CCCCN(C(=O)Cc5ccncc5)C[C@@H]34)cc2)cc1	DENV2 CPE rescue 36 (no result: PDI inh, Rtt109 Vps75)
O=C(Cc1cccnc1)N1CCCCN2[C@H](C1)[C@@H](c1ccc(C#CC3CC3)cc1)[C@@H]2CO	none (no result: PDI inh, Rtt109 Vps75)
CCN1[C@@H]2c3ccc(-c4ccc(OC)cc4)c(=O)n3C[C@H]1[C@H](CO)[C@H]2C(=O)OC	none (no result: PDI inh, Rtt109 Vps75)

Bioassay records deposited in PubChem BioAssay by Broad Institute.
